Experimental findings from PubChem BioAssay are described below.

A short description of assay [1]: inhibitors of TNFa-induced NFkB p65 translocation, primary screen, imaging, HUVEC, MLSMR starter and 10KST1 sets (AID 438;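 active = inhibition above 20% together with a positive visual image hit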;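 also: compound added about 3h40 before a 20 min TNFalpha stimulation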;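 as to inhibition: signal is the nuclear over cytoplasmic p65 intensity ratio per well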). Particulars: HUVEC TNFa-induced p65 nuclear translocation; cell count: measured here: nuclei count (cytotoxicity indicator), at 2.08 µM; inhibition: at 2 µM, stronger effect = higher value, 0% TNFa-plus-vehicle, 100% no-TNFa wells.
Assay [2] is described as follows: inhibitors of mutant huntingtin aggregation, primary screen, imaging, exon1htt(103Q)mCFP cells, high-content imaging (AID 483;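 active = visual image review flags a hit and inhibition of aggregation exceeds 20%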;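 also: compound exposure lasted 3 days before fixation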;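 as to nuclei count: percent of the per-plate median nuclei count of sample wells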). Particulars: exon1htt(103Q)mCFP cell line, aggregate imaging, at 2 µM; inhibition of aggregation: stronger effect = higher value; nuclei count: measured here: cell count, toxicity.
A short description of assay [3]: inhibitors of E-selectin induction by TNFa, primary screen, imaging, HUVEC, immunofluorescence, MLSMR starter and 10KST1 sets (AID 487;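 active = visually confirmed hit in the image check and inhibition above 20%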;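 as to inhibition: signal is fraction of cell area covered by stained E-selectin grains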;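 as to nuclei count: 100% = median nuclei count of all wells on the same plate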). Particulars: HUVEC TNFalpha-induced E-selectin immunofluorescence imaging, at 2 µM; inhibition: stronger effect = higher value; nuclei count: measured here: cell number, toxicity.
The target in assay [4] is Voltage-gated potassium channel subunit beta-2 (Rattus norvegicus) (UniProt P62483). The assay can be described thus: KvBeta enzyme negative modulators, primary screen, biochemical, NADPH fluorescence (AID 622;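 active = fluorescence slope higher than the sample average by over 3 SD, cut at about -0.22 in these data, passing the limit was not always enough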;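 also: slope of raw intensity against log time taken from 70 to 1610 s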). Particulars: recombinant KvBeta, 4-cyanobenzaldehyde reduction, at 10 µM, stronger effect = higher value.
Sequence of Voltage-gated potassium channel subunit beta-2 (Rattus norvegicus) (P62483 whole entry, looked up): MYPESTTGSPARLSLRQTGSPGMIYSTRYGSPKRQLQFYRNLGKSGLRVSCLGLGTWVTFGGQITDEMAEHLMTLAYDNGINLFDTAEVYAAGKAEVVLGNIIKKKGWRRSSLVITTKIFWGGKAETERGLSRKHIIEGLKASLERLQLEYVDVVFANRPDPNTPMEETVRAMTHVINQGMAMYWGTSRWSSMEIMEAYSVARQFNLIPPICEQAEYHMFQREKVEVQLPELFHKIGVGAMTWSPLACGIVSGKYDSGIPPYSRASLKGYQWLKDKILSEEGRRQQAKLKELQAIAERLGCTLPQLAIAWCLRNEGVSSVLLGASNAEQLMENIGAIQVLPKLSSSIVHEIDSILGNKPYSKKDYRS
Assay [5] shares this target. The assay can be described thus: KvBeta positive modulators, primary screen, biochemical, NADPH fluorescence (AID 623;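 active = NADPH fluorescence slope more negative than the mean of all samples by about 3 SD, 99.7% confidence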;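 also: fluorescence intensity change per second fitted from 20 to 320 s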). Particulars: Recombinant KvBeta, NADPH fluorescence decrease slope, 10 min; at 10 µM; stronger effect = lower value.
Assay [6] deals with Alpha-2C adrenergic receptor (Homo sapiens) (UniProt P18825). The assay can be described thus: modulators of alpha2C/GIRK thallium flux, primary screen, cell-based, HEK293 alpha2C/GIRK1/2 (AID 624;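 active = fluorescence slope after compound addition differing from the mean of all screened samples at 99.7% confidence, in either direction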;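 also: slope of fluorescence ratio to pre-addition baseline per second over 15 to 24 s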). Particulars: thallium flux BTC fluorescence, at 10 µM, actives lie on both sides.
Sequence of Alpha-2C adrenergic receptor (Homo sapiens) (P18825 whole entry, looked up): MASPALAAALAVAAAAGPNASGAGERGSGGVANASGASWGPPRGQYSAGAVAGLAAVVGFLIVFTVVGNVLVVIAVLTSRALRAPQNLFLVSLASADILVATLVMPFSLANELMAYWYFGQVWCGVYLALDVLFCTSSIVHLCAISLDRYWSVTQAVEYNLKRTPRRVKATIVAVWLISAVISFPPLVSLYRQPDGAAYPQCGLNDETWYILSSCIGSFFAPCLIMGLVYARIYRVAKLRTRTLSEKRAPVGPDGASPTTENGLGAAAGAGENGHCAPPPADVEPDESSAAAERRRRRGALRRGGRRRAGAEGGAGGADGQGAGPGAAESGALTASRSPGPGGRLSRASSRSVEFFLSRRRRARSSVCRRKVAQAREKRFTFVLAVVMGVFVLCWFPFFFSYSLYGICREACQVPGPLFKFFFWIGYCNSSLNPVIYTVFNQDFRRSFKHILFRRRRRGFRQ
Assay [7] in a line: inhibitors of Sendai virus-induced IRF3 signaling, primary screen, TLR/RLR signaling modifier project, cell-based, Sendai virus stimulus, luciferase, 10K MLSCN set (AID 602276;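 active = inhibition at or above 50% at 10 µM; inactive = inhibition below 50%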;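 also: firefly luciferase from ISG56 promoter only with Renilla not read in this screen; 0% = Sendai virus plus DMSO and 100% = medium plus DMSO without virus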). Particulars: HEK293 RL24 IRF3 luciferase reporter, at 10 µM, stronger effect = higher value.
Assay [8] can be described thus: inhibitors of poly I:C-induced TLR3 signaling, primary screen, cell-based, poly I:C stimulus, luciferase, 10K MLSCN set (AID 602277). Particulars: HEK293-TLR3 RL24 IRF3 luciferase reporter, at 10 µM, stronger effect = higher value.

Active and inactive are the calls of the source.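 The calls were made as follows, unless noted: active = inhibition of the reporter signal at or above 50%; inactive = inhibition below 50%.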

The inhibition is the relative decrease from the control value, in per cent. Turning to `CCCN1C2CCCC1CC(NC(=O)c1ccccc1F)C2` (centres undefined), the cell count in assay [1] came to 461. Besides, the inhibition in assay [1] was 6% (inactive); in assay [3], 14.8% (inactive); in assay [7], 10.6% (inactive); in assay [8] it was 17.7% (inactive). In addition, in assay [2], the inhibition of aggregation is -1.6% (inactive). Besides, the nuclei count was 115% in assay [2] and 101% in assay [3]. Moreover, the fluorescence slope in assay [4] was -0.515 (inactive). Besides, in assay [5], the NADPH fluorescence slope was -4.7e-05 (inactive). The slope in assay [6] is 0.00485 (inactive).
Regarding `COc1cc(C)c(-c2cc(C(=O)O)c(C)o2)cc1C(C)C`, the cell count in assay [1] worked out at 451. Also, the inhibition is -7.7% (inactive) in assay [1], -99% (inactive) in assay [3], 12.3% (inactive) in assay [7] and 17.2% (inactive) in assay [8]. For the same molecule, in assay [2], the inhibition of aggregation was -1.5% (inactive). For the same molecule, the results for the nuclei count in assay [2] and in assay [3] were 95.9% and 130%, respectively. Moreover, the fluorescence slope in assay [4] was -0.416 (inactive). Also, the NADPH fluorescence slope in assay [5] was 6.3e-06 (inactive). In assay [6], the slope is 0.00528 (inactive).
In the case of `CCCNc1nc2c(c(=O)n(C)c(=O)n2C)n1Cc1cccc(C)c1`, the cell count in assay [1] came to 697. In addition, the inhibition was -3.6% (inactive) in assay [1], -95.3% (inactive) in assay [3], 3.02% (inactive) in assay [7] and 4.07% (inactive) in assay [8]. Also, the inhibition of aggregation in assay [2] was 10.2% (inactive). Also, the figures for the nuclei count in assay [2] and in assay [3] were 97.4% and 148%, respectively. In addition, in assay [4], the fluorescence slope was -0.567 (inactive). The NADPH fluorescence slope in assay [5] was -2.9e-05 (inactive). Further, the slope in assay [6] is 0.00499 (inactive).
`COc1ccc2cc3cc(C(=O)NCC4CCCO4)oc3nc2c1` (centres undefined): the cell count in assay [1] stood at 323. In addition, the inhibition was -7.8% (inactive) in assay [1], -20.5% (inactive) in assay [3], -11.2% (inactive) in assay [7] and -36.3% (inactive) in assay [8]. The inhibition of aggregation in assay [2] is 3.3% (inactive). Also, the nuclei count in assay [2] is 56.8%; in assay [3], 108%. Also, the fluorescence slope in assay [4] was -0.0444 (active). For the same molecule, the NADPH fluorescence slope in assay [5] was -1.4e-06 (inactive). Besides, the slope in assay [6] was 0.00645 (inactive).
With `Cc1ccc(-c2nnc(SCC(=O)N3c4ccccc4NC(=O)C3(C)C)n2N)cc1`, the cell count in assay [1] was determined as 809. Further, the inhibition in assay [1] is -0.7% (inactive); in assay [3], -92% (inactive); in assay [7], -12.6% (inactive); in assay [8], -5.26% (inactive). Also, the inhibition of aggregation in assay [2] was -26.4% (inactive). In addition, the nuclei count came out at 93.6% in assay [2] and 120% in assay [3]. The fluorescence slope in assay [4] is -0.361 (inactive). In addition, the NADPH fluorescence slope in assay [5] was -2.3e-05 (inactive). Moreover, the slope in assay [6] is 0.00498 (inactive).
On to `NC(=O)CN1C(=O)C(O)(CC(=O)c2ccccc2O)c2ccccc21` (centres undefined), for which the cell count in assay [1] was 641. Also, the inhibition is -0.3% (inactive) in assay [1], -65.3% (inactive) in assay [3], 12.7% (inactive) in assay [7] and 38.5% (inactive) in assay [8]. Moreover, the inhibition of aggregation in assay [2] was -4.7% (inactive). Further, the nuclei count is 122% in assay [2] and 133% in assay [3]. Further, the fluorescence slope in assay [4] was -0.395 (inactive). For the same molecule, the NADPH fluorescence slope in assay [5] is -4.6e-05 (inactive). Also, in assay [6], the slope is 0.00547 (inactive).
On to `COc1ccc2cc(CN(CCO)C(=O)c3ccccc3F)c(=O)[nH]c2c1`, for which the cell count in assay [1] came to 474. The inhibition in assay [1] is 9.4% (inactive); in assay [3] it was -93% (inactive); in assay [7] it was -11.1% (inactive); in assay [8], -5.69% (inactive). For the same molecule, in assay [2], the inhibition of aggregation was -16% (inactive). Moreover, the nuclei count was 108% in assay [2] and 110% in assay [3]. In addition, the fluorescence slope in assay [4] is -0.496 (inactive). Moreover, in assay [5], the NADPH fluorescence slope is 5.3e-06 (inactive). Further, the slope in assay [6] is 0.00191 (inactive).
For the molecule `CCc1ccccc1NC(=O)c1cnc2n(c1=O)CCS2`, in assay [1], the cell count came out at 582. Moreover, the inhibition was -3.9% (inactive) in assay [1], -4.7% (inactive) in assay [3], 12.7% (inactive) in assay [7] and -13.2% (inactive) in assay [8]. The inhibition of aggregation in assay [2] is -4.9% (inactive). Also, the nuclei count in assay [2] came out at 94.6%; in assay [3], 117%. Further, in assay [4], the fluorescence slope is -0.494 (inactive). Also, in assay [5], the NADPH fluorescence slope is -1.7e-05 (inactive). Besides, the slope in assay [6] is 0.00691 (inactive).
Regarding `Cn1c(CCNC(=O)c2ccco2)nc2cc(NC(=O)C3CCCCC3)ccc21`, the cell count in assay [1] worked out at 359. Further, the inhibition in assay [1] is 0.5% (inactive); in assay [3], 42.2% (inactive); in assay [7], 6.27% (inactive); in assay [8], 0.497% (inactive). Also, in assay [2], the inhibition of aggregation was 8.3% (inactive). Further, the nuclei count worked out at 91.1% in assay [2] and 88.8% in assay [3]. Besides, the fluorescence slope in assay [4] was -0.466 (inactive). In addition, the NADPH fluorescence slope in assay [5] was -0.000205 (inactive). Also, the slope in assay [6] was 0.00612 (inactive).
As to `Cn1cc(Cl)c(C(=O)NC2CCCC2)n1`, in assay [1], the cell count is 452. Besides, the inhibition in assay [1] is -8.5% (inactive); in assay [3], -25.2% (inactive); in assay [7] it was -2.09% (inactive); in assay [8] it was 4.05% (inactive). Moreover, the inhibition of aggregation in assay [2] is 26.8% (inactive). The nuclei count was 64.4% in assay [2] and 104% in assay [3]. Further, the fluorescence slope in assay [4] is -0.594 (inactive). The NADPH fluorescence slope in assay [5] was -3.1e-05 (inactive). For the same molecule, the slope in assay [6] was 0.00694 (inactive).
Consider `Cn1c(=O)c(=O)n(C)c2cc(S(=O)(=O)CCC(=O)N3CCOCC3)ccc21`, for which the cell count in assay [1] stood at 773. Further, the inhibition in assay [1] was 0.9% (inactive); in assay [3] it was -79.8% (inactive); in assay [7] it was 8.53% (inactive); in assay [8], 5.94% (inactive). Further, in assay [2], the inhibition of aggregation was 22.5% (inactive). For the same molecule, the results for the nuclei count in assay [2] and in assay [3] were 93% and 113%, respectively. The fluorescence slope in assay [4] was -0.569 (inactive). Also, the NADPH fluorescence slope in assay [5] is -1.9e-06 (inactive). Further, the slope in assay [6] was 0.00791 (inactive).
With `CCN(CCNC(=O)C1CCN(S(C)(=O)=O)CC1)c1ccccc1`, in assay [1], the cell count stood at 395. The inhibition in assay [1] was 3.8% (inactive); in assay [3] it was -24.7% (inactive); in assay [7] it was 15.1% (inactive); in assay [8], 25.2% (inactive). In addition, the inhibition of aggregation in assay [2] is -13.1% (inactive). The values for the nuclei count in assay [2] and in assay [3] were 113% and 117%, respectively. Also, the fluorescence slope in assay [4] was -0.32 (inactive). Moreover, the NADPH fluorescence slope in assay [5] is -3e-05 (inactive). Further, the slope in assay [6] is 0.00548 (inactive).
Consider `Cc1nnc(SCC(=O)Nc2c(Cl)cccc2Cl)[nH]c1=O`, for which the cell count in assay [1] is 598. For the same molecule, the inhibition was 1.1% (inactive) in assay [1], 17.8% (inactive) in assay [3], 8.99% (inactive) in assay [7] and 41.1% (inactive) in assay [8]. For the same molecule, in assay [2], the inhibition of aggregation is 17.6% (inactive). Further, the figures for the nuclei count in assay [2] and in assay [3] were 87% and 103%, respectively. Moreover, the fluorescence slope in assay [4] was -0.553 (inactive). Also, in assay [5], the NADPH fluorescence slope is -4.3e-05 (inactive). Further, in assay [6], the slope was 0.00796 (inactive).
With `CCCc1ccc(Oc2cn[nH]c2-c2ccc(O)c(C)c2O)cc1`, in assay [1], the cell count amounted to 679. Also, the inhibition in assay [1] was 5.8% (inactive); in assay [3], 16% (inactive); in assay [7], -1.06% (inactive); in assay [8], -27.9% (inactive). In assay [2], the inhibition of aggregation is 11% (inactive). Also, the nuclei count in assay [2] was found to be 98%; in assay [3], 104%. The fluorescence slope in assay [4] was -0.602 (inactive). In assay [5], the NADPH fluorescence slope is -1.2e-05 (inactive). Moreover, in assay [6], the slope is 0.00642 (inactive).
